Screens deposited in PubChem by several laboratories.
This is a sample that favours compounds with a hit; in the whole collection about 3.9% have one here.
CR mimetic SO – caloric restriction mimetics inhibiting age-related superoxide in yeast; S. cerevisiae aged cells, superoxide DHE fluorescence; active compounds read low; superoxide response (% of plate mean), % at 10 µM; hit rate 0.18% among 330,000;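 active = superoxide response under a set limit, about three screen SD below normal, cut at about 65% in these data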;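 note: yeast aged for seven days with compound at 30 °C before DHE staining; 100% = average MFI of all compound-treated wells on the plate with controls excluded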
HGIII-sPLA2 inh – Blocks human group III sPLA2 activity. QFRET BODIPY PC-A2 liposome hydrolysis, fluorescence. Q9NZ20. inhibition, % at 12.2 µM. hit rate 0.56% among 370,000;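 active = inhibition above mean plus 3 SD of compounds lying within the high and low control bounds, cut at about 19% in these data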;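 note: 0% = median of test compound wells and 100% = no enzyme DMSO wells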
HIF act – HIF pathway transcriptional activation | U2OS HRE-luciferase reporter, luminescence; normalized: DMSO 0%, desferrioxamine 100% | activation, % at 7.5 µM (by protocol) | hit rate 0.32% among 300,000;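 active = mean activation of at least 10% of the iron chelator positive control signal, with at least half of replicates also reaching 10%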
AHR activator – activators of human aryl hydrocarbon receptor | AHR-responsive luciferase reporter cells, luminescence | activation, % at 5 µM | hit rate 2.5% among 320,000 | AID 2796; in the data active = activation above about 47%;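 note: 0% = vehicle wells and 100% = reference agonist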
PLCb3 inh – blocks human PLC-beta3 enzyme activity | inhibition, % at 12.2 µM | hit rate 0.18% among 370,000 | Purified PLC-beta3, fluorogenic substrate, fluorescence | Q01970 | AID 720704; in the data active = inhibition above about 11%;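 note: 0% = median of compound wells on plate and 100% = full blocker control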
PLCg1 inh – inhibitors of human phospholipase C gamma1 | hit rate 0.84% among 370,000 | purified PLC-gamma1, fluorogenic substrate, fluorescence | inhibition, % at 12.2 µM | P19174; in the data active = inhibition above about 9.5%
Numbers without * were called inactive; i = inactive; / = not tested or not shown.

SMILES	CR mimetic SO	HGIII-sPLA2 inh	HIF act	AHR activator	PLCb3 inh	PLCg1 inh
COc1ccccc1NC(=O)c1cc2cc(Br)ccc2cc1O	92.0	-57.7	-3.1	54.8*	i	-406.7
COC(=O)[C@H]1[C@@H](O)[C@@]2(O)c3c(OC)cc(OC)cc3O[C@@]2(c2ccc(OC)cc2)[C@@H]1c1ccc(F)cc1	/	-10.5	/	/	2.4	0.4
COC(=O)C[C@@H]1CC[C@H]2[C@H](COc3ccc(NC(=O)Nc4ccc(Cl)cc4)cc3C(=O)N2C)O1	/	-18.7	/	/	5.6	6.6
O=C(c1csc2c1CCCC2)n1cccn1	60.4*	-4.9	0.1	5.0	-5.9	3.0
CCN(CC)C(=O)c1ccc2nc3ccccc3nc2c1	37.1*	2.0	0.4	38.4	-2.3	-3.3
O=C(NCCOC(=O)c1ccccc1C(=O)OCCNC(=O)c1cccnc1)c1cccnc1	109.5	2.4	0.3	0.0	12.1*	7.6
Cc1ccc2nc(SCC(=O)Nc3ccc4c(c3)OCCO4)[nH]c2c1	98.9	-17.1	0.6	22.4	-3.9	-5.6
COc1ccc(NC(=O)Nc2ccc3c(c2)CC(=O)N([C@H](C)CO)C[C@H](C)[C@H](CN(C)Cc2ccc(C(=O)O)cc2)O3)cc1	125.8	-19.3	/	-1.5	3.6	3.3
Cc1ccsc1/C=N/n1c(-c2ccccn2)n[nH]c1=S	80.2	-6.1	0.0	50.8*	5.4	7.6
CCOC(=O)[C@]12CCCC=C1N(Cc1ccc(OC)cc1)C(=O)[C@@H]2CC(=O)NCCCN1CCCC1=O	/	-1.1	/	/	4.6	-1.3
O=C(CSc1nc2ccccc2[nH]1)NCc1ccc2c(c1)OCO2	97.4	0.1	/	54.8*	1.7	-0.2
O=C(Nc1ccc(Cl)c(Cl)c1)c1ccncc1	95.9	-1.3	2.2	64.8*	0.8	0.3
Cc1[nH]n(-c2nc(-c3cccc([N+](=O)[O-])c3)cs2)c(=O)c1C	89.2	8.4	2.2	26.4	-1.7	-1.2
O=[N+]([O-])c1cccc(-c2csc(N/N=C/c3cccc(O)c3)n2)c1	91.0	-0.7	1.3	73.5*	3.5	3.8
N#Cc1c(NC(=O)c2cnccn2)sc2c1CCCC2	99.0	1.8	5.7	69.3*	-2.0	-3.4
CCOC(=O)c1nnc(-c2ccc(C)cc2)nc1N1CCSCC1	99.0	-3.3	-0.2	56.6*	2.4	2.6
CC(C)(C)c1ccc(-c2nnc(NC(=O)c3ccccc3)s2)cc1	93.5	6.0	0.9	3.1	0.3	0.5
O=C(N/N=C/c1ccccc1O)c1cccc(C(F)(F)F)c1	83.7	9.4	40.6*	8.1	-21.8	-21.2
COC(=O)CN1CCN(C(=O)c2csc3ccccc23)CC1	/	3.9	/	/	-0.7	0.0
Oc1[nH]c2c(Cl)cc(Cl)cc2c1N=NC(=S)NCC1CCCO1 (configuration not stated)	102.7	-5.1	0.3	51.0*	7.1	4.4
COc1cc(C=Nn2c(-c3cc(-c4ccccc4)n[nH]3)n[nH]c2=S)ccc1OC(C)=O	/	13.5	/	/	-1.4	3.6
Cc1cc(Cl)nc(SCC(=O)c2ccccc2)n1	109.8	-51.9	0.7	61.3*	2.8	5.8
C/C(=N\NC(=O)c1cccc(N/N=C(\C)c2ccncc2)c1)c1ccncc1	94.6	1.8	-0.2	66.7*	3.8	3.2
C=CCNc1nc(NCc2ccccc2)c(C#N)c2c1CN(C)CC2	85.2	-7.5	-0.5	53.6*	i	i
Clc1cccc(-c2noc3ncnc(Nc4ccc5c(c4)OCO5)c23)c1	92.6	0.8	-0.8	55.2*	-1.5	-2.2
SMILES	CR mimetic SO	HGIII-sPLA2 inh	HIF act	AHR activator	PLCb3 inh	PLCg1 inh
C[C@H]1COc2cc(Br)ccc2S(=O)(=O)N1Cc1cn(Cc2ccc(C(F)(F)F)cc2)nn1	/	7.1	/	/	-1.8	-1.4
C=CCc1c(C)nc(-c2ccccc2)nc1N/N=C/c1ccccc1	104.3	-3.7	0.0	33.3	-3.1	-6.8
COc1cc(/C=N/NC(=O)c2ccc3c(c2)OCCO3)cc(Cl)c1O	91.7	2.6	0.6	0.3	i	i
CCCCN1CCN(C2=NC(=O)N(c3ccc(Br)cc3)C(=O)C2)CC1	/	10.5	/	/	-10.6	-8.0
O=c1oc2ccccc2c(Nc2ccc3ccccc3c2)c1[N+](=O)[O-]	105.3	/	3.9	64.6*	/	/
Brc1cc(Br)c2nc(-c3cccs3)ccc2c1	101.2	4.1	3.3	52.0*	3.9	5.4
